This note sets out measurements from PubChem BioAssay (NCI).

This is part of a sample that, as a whole, favours compounds with a hit. Of some 79,000 tested, about 15% had one in any assay. Values without a mark were called inactive. Activity calls are given as the source filed them. No stated cut-off is given here; in the data, active means growth inhibition above about 70%; inactive means the rest.

The nature of test [1]: NCI Yeast Anticancer Drug Screen. Data for the rad50 strain (AID 155).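 Further: 0% = growth of vehicle-only cultures of the same strain.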 The note with it: S. cerevisiae rad50 strain growth inhibition, hits give high values. The method, boiled down: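 Growth of the mutant yeast was measured after compound exposure and referenced to vehicle-treated cultures.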
Test [2] can be described thus: NCI Yeast Anticancer Drug Screen. Data for the mec2-1 strain (AID 157). The following applies: S. cerevisiae mec2-1 strain, hits give high values. The method, boiled down:
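Test agents were screened against the mec2-1 yeast strain, with defined DNA repair or cell cycle alteration. Growth was scored as inhibition against vehicle-only controls.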

Test [3] is described as follows: NCI Yeast Anticancer Drug Screen. Data for the sgs1 mgt1 strain (AID 161).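 Further: 0% = growth of cultures given vehicle only.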 The note with it: S. cerevisiae sgs1 mgt1 strain, hits give high values. The method, boiled down: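 Genetically altered yeast, compound exposure, growth inhibition relative to vehicle.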
The nature of test [4]: NCI Yeast Anticancer Drug Screen. Data for the cln2 rad14 strain (AID 165).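 Further: 0% = growth equal to vehicle treated cultures.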 The note with it: S. cerevisiae cln2 rad14 strain, hits give high values. An outline of the steps:
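Growth of compound-exposed yeast (cln2 rad14 genotype) measured and expressed as inhibition relative to vehicle.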

Test [5] is described as follows: NCI Yeast Anticancer Drug Screen. Data for the bub3 strain (AID 167). The following applies: S. cerevisiae bub3 mutant strain, hits give high values. An outline of the steps: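 Whole-cell yeast assay. The mutant strain was incubated with compounds, and growth inhibition was determined by comparison with vehicle-treated cells.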
Test [6] in a line: NCI Yeast Anticancer Drug Screen. Data for the mlh1 rad18 strain (AID 175). The note with it: S. cerevisiae mlh1 rad18 strain growth inhibition, hits give high values. The method, boiled down: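 In this whole-cell yeast screen, a strain with altered DNA damage repair is challenged with compound, and its growth is measured against matched vehicle-treated controls.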
[7] abbreviates: at 5.0 µM (retest, dose inferred, filed as 0.5).
Where [8] appears, read: at 50.0 µM (retest, dose inferred, filed as 5.0).

In the case of `Oc1ccc(N=Nc2ccccc2)cc1`, the growth inhibition is 13% in test [1] (setting [7]); 97% (active) in test [1] (setting [8]); 98.5% (active) in test [1] (at 50.0 µM); 5% in test [2] (setting [7]); 99% (active) in test [2] (setting [8]); 99.5% (active) in test [2] (at 50.0 µM). In addition, the growth inhibition is -6% in test [3] (setting [7]); 64% in test [3] (setting [8]); 99.3% (active) in test [3] (at 50.0 µM); -1% in test [4] (setting [7]); 98% (active) in test [4] (setting [8]); 98.1% (active) in test [4] (at 50.0 µM). In addition, the growth inhibition in test [5] (setting [7]) was 4%; in test [5] (setting [8]), 98% (active); in test [5] (at 50.0 µM), 98.8% (active); in test [6] (setting [7]), 9%; in test [6] (setting [8]) it was 98% (active); in test [6] (at 50.0 µM), 99.2% (active).

As to `O=C(O)c1ccc2c(c1)CCCC2`, the growth inhibition in test [1] (setting [7]) is -154%; in test [1] (setting [8]), -116%; in test [1] (at 50.0 µM), 16.2%; in test [2] (setting [7]), -55%; in test [2] (setting [8]), -53%; in test [2] (at 50.0 µM), 6.3%. Further, the growth inhibition is -66% in test [3] (setting [7]); -58% in test [3] (setting [8]); 9.5% in test [3] (at 50.0 µM); -60% in test [4] (setting [7]); -61% in test [4] (setting [8]); 52% in test [4] (at 50.0 µM). Besides, the growth inhibition in test [5] (setting [7]) is -75%; in test [5] (setting [8]) it was -70%; in test [5] (at 50.0 µM), -12.9%; in test [6] (setting [7]), -143%; in test [6] (setting [8]) it was -101%; in test [6] (at 50.0 µM), 21.4%.

In the case of `COc1cc(/C=C2\S/C(=N/Nc3nc(-c4ccc(Br)cc4)cs3)NC2=O)cc(OC)c1OC`, the growth inhibition in test [1] (setting [7]) is -2%; in test [1] (setting [8]) it was 67%; in test [1] (at 50.0 µM), 84.8% (active); in test [2] (setting [7]), -23%; in test [2] (setting [8]), 74% (active); in test [2] (at 50.0 µM), 76.2% (active). Moreover, the growth inhibition in test [3] (setting [7]) was -9%; in test [3] (setting [8]) it was 86% (active); in test [3] (at 50.0 µM) it was 97.8% (active); in test [4] (setting [7]), -6%; in test [4] (setting [8]) it was 71% (active); in test [4] (at 50.0 µM) it was 80.2% (active). Moreover, the growth inhibition in test [5] (setting [7]) is 31%; in test [5] (setting [8]) it was 97% (active); in test [5] (at 50.0 µM) it was 95.3% (active); in test [6] (setting [7]), 2%; in test [6] (setting [8]), 75% (active); in test [6] (at 50.0 µM), 91.5% (active).

For `COc1ccc(C(=O)C(C(c2ccccc2)N2CCc3ccccc3C2)N2CCc3ccccc3C2)cc1` (stereo not given), the growth inhibition was 3% in test [1] (setting [7]); 22% in test [1] (setting [8]); 27.4% in test [1] (at 50.0 µM); -2% in test [2] (setting [7]); 2% in test [2] (setting [8]); 15.2% in test [2] (at 50.0 µM). In addition, the growth inhibition in test [3] (setting [7]) is 0%; in test [3] (setting [8]), -6%; in test [3] (at 50.0 µM), 12.2%; in test [4] (setting [7]), 2%; in test [4] (setting [8]) it was -27%; in test [4] (at 50.0 µM) it was 26.9%. For the same molecule, the growth inhibition in test [5] (setting [7]) is -3%; in test [5] (setting [8]), 4%; in test [5] (at 50.0 µM) it was 78.3% (active); in test [6] (setting [7]) it was -1%; in test [6] (setting [8]), 6%; in test [6] (at 50.0 µM), 27.6%.

With `CC(C)(C)c1cc(C(P(=O)(c2ccccc2)c2ccccc2)P(=O)(c2ccccc2)c2ccccc2)cc(C(C)(C)C)c1O`, the growth inhibition in test [1] (setting [7]) is 3%; in test [1] (setting [8]) it was 96% (active); in test [1] (at 50.0 µM), 97.9% (active); in test [2] (setting [7]) it was -5%; in test [2] (setting [8]), 92% (active); in test [2] (at 50.0 µM), 93.7% (active). The growth inhibition in test [3] (setting [7]) is -8%; in test [3] (setting [8]) it was 97% (active); in test [3] (at 50.0 µM) it was 98.1% (active); in test [4] (setting [7]) it was 2%; in test [4] (setting [8]) it was 88% (active); in test [4] (at 50.0 µM), 94.7% (active). Further, the growth inhibition was -4% in test [5] (setting [7]); 93% (active) in test [5] (setting [8]); 96.3% (active) in test [5] (at 50.0 µM); -3% in test [6] (setting [7]); 92% (active) in test [6] (setting [8]); 96.7% (active) in test [6] (at 50.0 µM).

For `CC(NNC(=S)N1CCCC1)c1cc2ccccc2cn1` (stereo not given), the growth inhibition in test [1] (setting [7]) was 30%; in test [1] (setting [8]), 99% (active); in test [1] (at 50.0 µM) it was 89.2% (active); in test [2] (setting [7]), 38%; in test [2] (setting [8]), 99% (active); in test [2] (at 50.0 µM) it was 90.8% (active). The growth inhibition in test [3] (setting [7]) was 62%; in test [3] (setting [8]), 98% (active); in test [3] (at 50.0 µM), 90.8% (active); in test [4] (setting [7]), 66%; in test [4] (setting [8]) it was 96% (active); in test [4] (at 50.0 µM), 90.3% (active). For the same molecule, the growth inhibition was 64% in test [5] (setting [7]); 98% (active) in test [5] (setting [8]); 88.2% (active) in test [5] (at 50.0 µM); 34% in test [6] (setting [7]); 98% (active) in test [6] (setting [8]); 92.2% (active) in test [6] (at 50.0 µM).

As for `COc1cccc(C(c2cc3c(cc2O)OCO3)N2CCCC2)c1O` (stereo not given), the growth inhibition in test [1] (setting [7]) is 0%; in test [1] (setting [8]), 52%; in test [1] (at 50.0 µM) it was 48.2%; in test [2] (setting [7]), 1%; in test [2] (setting [8]), 44%; in test [2] (at 50.0 µM), 46.5%. Besides, the growth inhibition was -5% in test [3] (setting [7]); 48% in test [3] (setting [8]); 61.1% in test [3] (at 50.0 µM); -6% in test [4] (setting [7]); 24% in test [4] (setting [8]); 7.85% in test [4] (at 50.0 µM). For the same molecule, the growth inhibition is 6% in test [5] (setting [7]); 47% in test [5] (setting [8]); 41.2% in test [5] (at 50.0 µM); -1% in test [6] (setting [7]); 62% in test [6] (setting [8]); 77% (active) in test [6] (at 50.0 µM).

As for `CC(C)(C)/C=N/NS(=O)(=O)c1ccccc1`, the growth inhibition was -114% in test [1] (setting [7]); -146% in test [1] (setting [8]); -1% in test [1] (at 50.0 µM); -43% in test [2] (setting [7]); -43% in test [2] (setting [8]); -7.35% in test [2] (at 50.0 µM). Besides, the growth inhibition was -44% in test [3] (setting [7]); -62% in test [3] (setting [8]); 2.5% in test [3] (at 50.0 µM); -50% in test [4] (setting [7]); -61% in test [4] (setting [8]); 40.5% in test [4] (at 50.0 µM). Moreover, the growth inhibition was -57% in test [5] (setting [7]); -67% in test [5] (setting [8]); -5.2% in test [5] (at 50.0 µM); -100% in test [6] (setting [7]); -108% in test [6] (setting [8]); 4.65% in test [6] (at 50.0 µM).

Turning to `Cc1cc2c(C(C)C)c(O)c(O)c3coc(/c1=c1/c(C)cc4c(C(C)C)c(=O)c(=O)c5coc1c45)c32`, the growth inhibition in test [1] (setting [7]) was -1%; in test [1] (setting [8]) it was 97% (active); in test [1] (at 50.0 µM), 98.9% (active); in test [2] (setting [7]), 23%; in test [2] (setting [8]), 99% (active); in test [2] (at 50.0 µM), 99.2% (active). Moreover, the growth inhibition in test [3] (setting [7]) is 25%; in test [3] (setting [8]), 99% (active); in test [3] (at 50.0 µM), 99% (active); in test [4] (setting [7]), -25%; in test [4] (setting [8]) it was 98% (active); in test [4] (at 50.0 µM), 98.8% (active). The growth inhibition in test [5] (setting [7]) is -3%; in test [5] (setting [8]), 97% (active); in test [5] (at 50.0 µM), 98.5% (active); in test [6] (setting [7]), 29%; in test [6] (setting [8]), 98% (active); in test [6] (at 50.0 µM), 99.2% (active).

As for `O=[N+]([O-])/C(C(Cl)=C(Cl)Cl)=C(/Nc1ccccc1)SCc1ccccc1`, the growth inhibition was 32% in test [1] (setting [7]); 100% (active) in test [1] (setting [8]); 12.3% in test [1] (at 50.0 µM); 32% in test [2] (setting [7]); 100% (active) in test [2] (setting [8]); 26.1% in test [2] (at 50.0 µM). Moreover, the growth inhibition in test [3] (setting [7]) is 13%; in test [3] (setting [8]), 99% (active); in test [3] (at 50.0 µM), 18.9%; in test [4] (setting [7]) it was 21%; in test [4] (setting [8]), 97% (active); in test [4] (at 50.0 µM), 14.6%. Also, the growth inhibition in test [5] (setting [7]) is 28%; in test [5] (setting [8]) it was 94% (active); in test [5] (at 50.0 µM), 43.4%; in test [6] (setting [7]), 38%; in test [6] (setting [8]) it was 100% (active); in test [6] (at 50.0 µM) it was 50.6%.
